Results from PubChem BioAssay AID540256 (National Center for Advancing Translational Sciences (NCATS), 2011).
About 3,700 (1.2%) of roughly 300,000 compounds were called active. Another 20% or so got no clear call; they are omitted. Calls come from the whole dose curve; tested in HEK293 cells. The list comes from a sample in which actives are over-represented; it also holds similar structures and randomly drawn compounds. Where a call stands in place of a potency, no number is given.

Assay: qHTS for Inhibitors of binding or entry into cells for Lassa Virus; note: nearly all actives have a fitted effect of over 50% in size
Conditions: Lassa virus pseudotype entry inhibition, cell reporter; series mostly up to 37.9 µM
Potency is the fitted concentration of half-maximal effect.

| Structure (SMILES) | Potency |
| --- | --- |
| CC(=NNC(=O)c1ccc2nc[nH]c2c1)c1ccc(Br)cc1 | inactive |
| O=C(c1ccc(F)cc1)N1CCC(C(=O)N2CCN(S(=O)(=O)c3ccccc3Br)CC2)CC1 | inactive |
| Cc1nn(-c2ccccc2)c(C)c1C(=O)OCC(=O)NC(=O)NC1CCCCC1 | inactive |
| COc1ccc(Cc2nc3ccc(C(=O)NCC4CCOCC4)cc3o2)cc1OC | inactive |
| N#CCN(C(=O)COC(=O)C1CC2CCCC(C1)C2=O)c1ccccc1 (stereo not given) | inactive |
| Cc1ccc(OC(=O)c2cc3ccccc3o2)cc1 | inactive |
| COc1cccc(Nc2ncccc2C(=O)O)c1 | inactive |
| CCN(CC)S(=O)(=O)c1ccc(N2CCOCC2)c(NC(=O)C2CSC3(C)CCC(=O)N23)c1 (stereo not given) | inactive |
| CCCCCCCCn1c2c(c(=N)c3c1CCC3)CCCC2 | 5.62 µM (active) |
| Cc1ccc(S(=O)(=O)NCCC(=O)OCC(=O)N(C)c2ccccc2)cc1 | inactive |
| O=C(NNc1nc(N2CCCC2)nc(N2CCCC2)n1)c1ccccc1 | inactive |
| N#Cc1c(NC(=O)CSc2nc3ccccc3c(=O)n2Cc2ccco2)sc2c1CCCC2 | inactive |
| CCc1c(Nc2ccccc2Cl)nc(N)[nH]c1=O | inactive |
| CC(=O)Nc1ccc(NC(=O)CS(=O)(=O)c2cn(CC(=O)N3CCCCC3)c3ccccc23)cc1 | inactive |
| Cc1cccnc1CCNC(=O)C1CCC(=O)N(Cc2cccc(F)c2)C1 (stereo not given) | inactive |
| COc1ccc2c(c1)C(=O)Nc1cc(Cl)ccc1N2 | inactive |
| CCOc1ccccc1CNC(=O)c1cnc2c(-c3ccc(OCC)c(OCC)c3)c(C)nn2c1C | inactive |
| O=C(c1ccccc1Oc1ccccc1)N1CCN(c2ccc(F)cc2)CC1 | inactive |
| O=C(NCC(c1ccco1)N1CCc2ccccc21)c1cccc(F)c1 (stereo not given) | inactive |
| Cc1ccc(NC(=S)N(CCN(C)C)Cc2cccs2)cc1C | 6.31 µM (active) |
| S=C(NCC1COc2ccccc2O1)Nc1ccc(Br)cc1 (stereo not given) | inactive |
| O=C(NC1CC(=O)N(c2ccccc2)C1)c1ccco1 (stereo not given) | inactive |
| CC(=NNC(=S)N1CCCCCC1)c1ccccn1 | 0.316 µM (active) |
| CCN(CC)S(=O)(=O)c1ccc2[nH]cc(C(=O)NCCc3ccccc3)c(=O)c2c1 | 0.224 µM (active) |
| Cc1cc(F)ccc1NC(=S)NCCc1ccccc1 | inactive |
| O=C(Nc1ccc(NC(=O)c2ccccc2F)cc1)c1ccccc1F | inactive |
| Cc1cccc(C(=O)Nc2ccc(C(=O)N/N=C/c3cccc(C)n3)cc2)c1 | inactive |

| Structure (SMILES) | Potency |
| --- | --- |
| CCOc1ccc(NC(=O)c2ncoc2-c2ccco2)cc1 | inactive |
| Cc1ccc(NC(=O)CSc2nn3c(=O)c(C)nnc3s2)cc1Cl | inactive |
| Cc1cccc(Cn2c(SCCO)nc3c2c(=O)n(C)c(=O)n3C)c1 | inactive |
| Cc1c(C(=O)Nc2cccc(S(=O)(=O)N3CCOCC3)c2)oc2ccccc12 | inactive |
| CC(=O)c1c(C)[nH]c(C(=O)N2CCN(S(=O)(=O)c3ccc(F)c(F)c3)CC2)c1C | inactive |
| C=CCn1c(C)cc(C2=NNC(=NCC)SC2)c1C | 1.64 µM (active) |
| CC/C(C)=N/Nc1nc2sc3c(c2c(=O)[nH]1)CC(C)(C)OC3 | 5.01 µM (active) |
| COc1ccc(C(=O)ON=C2c3ccccc3-c3ccccc32)cc1OC | inactive |
| O=C(NCc1cccnc1)c1cn(-c2ccccc2)nc1-c1cccs1 | inactive |
| CC(C)c1cc(N=O)cc(C(C)C)c1O | inactive |
| O=C(COC(=O)c1cnccn1)Nc1ccc(Cl)cc1C(F)(F)F | inactive |
| Cc1ccc(C(=O)NC2CCC2)cc1-c1ccc(C(=O)NCC2CC2)cc1 | 11.2 µM (active) |
| Cc1onc(-c2ccccc2Cl)c1C(=O)OCc1nnc(-c2ccccc2)o1 | inactive |
| CC1=NN(C(N)=S)C(=O)C1N=Nc1cc(Cl)ccc1Cl (stereo not given) | inactive |
| COc1ccc(N2CCN(C(=O)CCNC(=O)c3ccc(Br)cc3)CC2)cc1 | inactive |
| Cc1ccc(NC(=O)c2oc3ccc(S(=O)(=O)N4CCCCC4)cc3c2C)cc1Cl | inactive |
| CN(CC(=O)NCC(c1ccccc1)N1CCCC1)S(=O)(=O)c1ccc(Cl)cc1 (stereo not given) | inactive |
| CC(NC(=O)c1ccccc1)C(=O)OCC(=O)Nc1cccc(S(=O)(=O)N2CCCC2)c1 (stereo not given) | inactive |
| CN(C)CCCn1c(N)c(C#N)c2nc(C#N)c(C#N)nc21 | 15.8 µM (active) |
| CCOC(=O)C1CCN(C(=O)C2CCCN(S(=O)(=O)c3ccc(OC)c(Cl)c3)C2)CC1 (stereo not given) | inactive |
| O=C(CC(=O)Nc1ccc(Cl)c(Cl)c1)N/N=C/c1ccc(O)cc1 | inactive |
| O=C(N/N=C/c1ccc(OC(=O)c2ccccc2Cl)cc1)c1ccc(O)cc1 | inactive |
| COC(=O)Nc1nc2ccc(Oc3ccc(NC(=O)Nc4cccc(Cl)c4)cc3)cc2[nH]1 | 6.28 µM (active) |
| COc1ccc(C(=O)Nc2ccccc2C(=O)N/N=C/c2ccccc2OC)cc1 | inactive |
| CCC/C=C(\CCC)C(NC(=O)Cc1ccccc1)c1ccc(C(=O)OC)cc1 (stereo not given) | 6.51 µM (active) |
| O=C(Nc1ccc2nccnc2c1)c1ccco1 | inactive |
| CC(C)Oc1ccc(NC(=O)c2cc3ccccc3o2)cc1 | inactive |

| Structure (SMILES) | Potency |
| --- | --- |
| COc1ccc(C(=O)Nc2cccc(/C=C(/CCC(=O)O)c3nc4ccccc4s3)c2)cc1 | inactive |
| COc1ccc(CN2CCN(C(=O)CCC(=O)Nc3nnc(C(C)C)s3)CC2)cc1F | inactive |
| O=C(NCCS(=O)(=O)N1CCN(c2ccc(F)cc2)CC1)c1ccc2c(c1)OCO2 | inactive |
| Cc1cc(C)c(C=NNc2nc3c([nH]2)c(=O)n(C)c(=O)n3C)c(C)c1 | inactive |
| C/C(=N\NC(=O)c1ccccc1F)c1ccccn1 | 7.08 µM (active) |
| N#Cc1c(N)n(CCOC(=O)c2ccc(Cl)cc2)c2nc3ccccc3nc12 | inactive |
| O=C(c1cn(-c2ccccc2)nc1-c1cc2ccccc2oc1=O)N1CCOCC1 | inactive |
| CC(C)[C@H]1COCCS(=O)(=O)N1Cc1ccccc1-c1cccc2c1sc1ccccc12 | inactive |
| Cc1ccc2nc(CNC(=O)c3ccccc3)[nH]c2c1 | inactive |
| CCCC=Cc1ccc(CN2C(C(C)C)C(=O)N(Cc3cn(CC4CCCCC4)nn3)CCS2(=O)=O)cc1 (stereo not given) | 25 µM (active) |
| CC1=CCC2C(=O)N(c3cccc(C(=O)NC(C)c4ccccc4)c3)C(=O)C2C1 (stereo not given) | inactive |
| Nc1ncc(-c2cc3ccccc3oc2=O)s1 | inactive |
| O=C(Nc1ccc(O)cc1)c1ccc(NC(=O)c2ccco2)cc1 | inactive |
| CC1C(=O)N(Cc2cn(Cc3ccco3)nn2)CCS(=O)(=O)N1Cc1ccc(-c2cccc(CO)c2)cc1 (stereo not given) | inactive |
| Cc1ccc(NC(=O)C2CC2)cc1S(=O)(=O)N1CCOCC1 | inactive |
| CN(C)CCNC(=O)c1[nH]nc2c1CCc1ccccc1-2 | inactive |
| COc1cc(/C=C/C2=CC(C)(C)NC(=S)N2)cc(OC)c1OC | inactive |
| COCC(C)n1c(SCc2ccc(C(=O)OC)o2)nc2ccccc2c1=O (stereo not given) | 10.3 µM (active) |
| COc1ccc(COC(=O)N/N=C(\C)CC(=O)Nc2ccc(Cl)cc2)cc1 | 0.141 µM (active) |
| c1ccc2c(c1)OCC(CNc1ncnc3nc[nH]c13)O2 (stereo not given) | inactive |
| O=C(CCc1ccccc1Cl)Nc1ccc(S(=O)(=O)Nc2nccs2)cc1 | inactive |
| Cc1ccc(CNC(=O)COc2ccc3c(c2)CCC3)cc1 | 18.4 µM (active) |
| CCc1noc(C)c1C(=O)N1CCCC(N2CCN(c3ccc(F)cc3)CC2)C1 (stereo not given) | inactive |
| CC(=NNC(=O)c1ccncc1)c1ccc(Cl)c(Cl)c1 | inactive |
| CC(C)(CO)CNC(=O)c1ccc2[nH]c(O)c(N=Nc3ccc(S(N)(=O)=O)cc3)c2c1 | 1.58 µM (active) |
| COc1ccc(C(C(=O)NC2CCCCC2)N(C(=O)CCl)c2ccccc2Cl)cc1 (stereo not given) | inactive |
| S=C(Nc1cccc(Br)c1)N1CCn2cccc2C1c1cccnc1 (stereo not given) | 7.94 µM (active) |

| Structure (SMILES) | Potency |
| --- | --- |
| COC(=O)c1cc2nc(-c3ccccc3)cc(C(F)(F)F)n2n1 | inactive |
| Cc1cccc(N2CCN(C(=O)CCSCc3ccccc3F)CC2)c1C | inactive |
| O=C(Nc1ccccc1Cl)O/N=C(/c1ccccc1)c1ccccn1 | inactive |
| COc1cccc(C(=O)OCc2cc(=O)oc3c(C)c(C)ccc23)c1OC | inactive |
| COc1ccc(C(=O)Nc2ccccc2C(=O)NCc2ccco2)cc1 | inactive |
| O=C(c1ccccc1)C(Cn1cncn1)C(Sc1ccccc1)c1ccccc1 (stereo not given) | 22.4 µM (active) |
| O=c1c2c(nc3cc(-c4cccc(Cl)c4)[nH]n13)CCCC2 | 4.47 µM (active) |
| CCCCN1CC(COc2ccccc2)Oc2cccc(F)c2S1(=O)=O (stereo not given) | inactive |
| c1ccc2c(c1)[I+]c1ccccc1-2 | 0.259 µM (active) |
| Cc1cc(C)c2nc(SCCC#N)nc(C)c2c1 | inactive |
| CNN/C(N=Cc1ccc([N+](=O)[O-])s1)=N\S(=O)(=O)c1cc(C)c(Cl)cc1SCc1ccccc1 | inactive |
| CS(=O)(=O)N(CC(=O)N1CCc2ccccc2C1)c1ccc(Br)cc1 | inactive |
| CC1CCN(C(=O)CCc2nnc3ccc(NCc4ccco4)nn23)CC1 | inactive |
| O=C(CC1Sc2ccccc2NC1=O)NNc1ccc(Cl)c(Cl)c1 (stereo not given) | inactive |
| CC(=O)Nc1cccc(/C(C)=N/NC(=O)c2ccccc2Cl)c1 | inactive |
| O=C(CCCN1C(=O)/C(=C\c2ccccc2)SC1=S)Nc1ccccc1O | inactive |
| Cc1ccc(/C=N/NC(=O)C2=NNC(c3ccccc3)(c3ccccc3)C2)c(O)c1 | 14.1 µM (active) |
| O=c1[nH]c(NCCO)nnc1Cc1ccc(Cl)cc1 | inactive |
| CC(=O)N/C(=C/c1ccc(Cl)cc1)C(=O)NCCc1c[nH]c2ccccc12 | inactive |
| CC(Nc1ccc([N+](=O)[O-])cc1[N+](=O)[O-])c1ccccc1 (stereo not given) | inactive |
| COC(=O)c1ccc(CSc2ccccc2C)o1 | inactive |
| COCCn1c(SC(C)C(=O)NC2CC2)nnc1-c1cccc(C)c1 (stereo not given) | inactive |
| O=C(c1cc(COc2cccc(C(F)(F)F)c2)on1)N1CCSCC1 | inactive |
| CCC(CC)C(=O)N1CCc2cc(OC)c(OC)cc2C1COc1ccc(F)cc1 (stereo not given) | inactive |
